Among all 5,500 compounds or so, about 2,000 (36%) were called active. Inconclusive results (about 18%) are left out. Rule as the data show it: active = normalized growth mostly below about 0.91 (no sharp cut-off); inconclusive = no clear call, values can overlap the other calls; inactive = mostly above about 0.92. The list shows a part of the results.
Assay: chemical genetic growth profiling, strain panel (AID 1159580);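 also: tested at 20 µM; growth read once vehicle control cultures reached saturation at 30 °C; 1 = growth at the plate median or of vehicle wells; lower values mean less growth of the strain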
Conditions: S. cerevisiae deletion strains, growth OD

Measured: normalized growth

C/C=C(/C)C(=O)OC1CCC2(C)C3CCC4C5(O)CC(O)C6(O)C(CN7CC(C)CCC7C6(C)O)C5(O)CC42OC13O (configuration not stated)
active: locus YBR021W, strain FUR4, stronger effect = lower value 0.747 | locus YER167W, strain BCK2, stronger effect = lower value 0.852 | locus YJR043C, strain POL32, stronger effect = lower value 0.845 | locus YKR001C, strain vps1, stronger effect = lower value 0.821 | locus YLR262C, strain YPT6 (second series), stronger effect = lower value 0.82 | locus YLR330W, strain CHS5, stronger effect = lower value 0.902 | locus YLR342W, strain FKS1 (second series), stronger effect = lower value 0.715 | locus YLR418C, strain cdc73, stronger effect = lower value 0.705 | locus YNL307C, strain MCK1, stronger effect = lower value 0.83 | locus YOR184W, strain ser1, stronger effect = lower value 0.815
inactive: locus YAL021C, strain ccr4, stronger effect = lower value 0.955 | locus YAL026C, strain drs2, stronger effect = lower value 0.954 | locus YAL030W, strain snc1, stronger effect = lower value 1.01 | locus YBL061C, strain skt5, stronger effect = lower value 1.01 | locus YBR009C, strain hhf1, stronger effect = lower value 0.951 | locus YBR023C, strain chs3, stronger effect = lower value 0.992 | locus YBR171W, strain sec66, stronger effect = lower value 0.968 | locus YBR229C, strain ROT2, stronger effect = lower value 0.97 | locus YBR231C, strain swc5, stronger effect = lower value 0.991 | locus YBR279W, strain paf1, stronger effect = lower value 0.99 | locus YCL011C, strain gbp2, stronger effect = lower value 0.993 | locus YCL016C, strain dcc1, stronger effect = lower value 1.01 | locus YCL029C, strain bik1, stronger effect = lower value 0.979 | locus YCL069W, strain vba3, stronger effect = lower value 0.971 | locus YCR088W, strain abp1, stronger effect = lower value 0.993 | locus YDL005C, strain med2, stronger effect = lower value 1.01 | locus YDL035C, strain GPR1, stronger effect = lower value 0.922 | locus YDL040C, strain nat1, stronger effect = lower value 0.994 | locus YDL074C, strain BRE1, stronger effect = lower value 0.844 | locus YDL101C, strain DUN1, stronger effect = lower value 0.95 | locus YDL185W, strain tfp1, stronger effect = lower value 0.994 | locus YDL192W, strain arf1, stronger effect = lower value 0.96 | locus YDR001C, strain nth1, stronger effect = lower value 0.995 | locus YDR069C, strain doa4, stronger effect = lower value 1.01 | locus YDR101C, strain arx1, stronger effect = lower value 0.955 | locus YDR137W, strain rgp1, stronger effect = lower value 0.857 | locus YDR150W, strain NUM1, stronger effect = lower value 0.986 | locus YDR159W, strain sac3, stronger effect = lower value 0.974 | locus YDR162C, strain NBP2, stronger effect = lower value 0.942 | locus YDR195W, strain ref2 1.04 | locus YDR297W, strain sur2, stronger effect = lower value 0.982 | locus YDR318W, strain mcm21, stronger effect = lower value 0.964 | locus YDR334W, strain swr1, stronger effect = lower value 0.977 | locus YDR335W, strain msn5, stronger effect = lower value 0.999 | locus YDR388W, stronger effect = lower value 0.953 | locus YDR392W, strain spt3, stronger effect = lower value 0.95 | locus YDR502C, strain sam2, stronger effect = lower value 0.937 | locus YEL003W, strain gim4, stronger effect = lower value 0.993 | locus YEL037C, strain rad23, stronger effect = lower value 0.984 | locus YEL061C, strain CIN8 (second series), stronger effect = lower value 0.981 | locus YEL061C, strain CIN8, stronger effect = lower value 0.961 | locus YER015W, strain faa2, stronger effect = lower value 0.999 | locus YER016W, strain bim1, stronger effect = lower value 1.07 | locus YER110C, stronger effect = lower value 0.963 | locus YER111C, strain swi4, stronger effect = lower value 0.995 | locus YER155C, strain BEM2 (second series), stronger effect = lower value 0.969 | locus YER155C, strain BEM2, stronger effect = lower value 0.966 | locus YFR010W, strain ubp6, stronger effect = lower value 0.969 | locus YGL078C, strain dbp3, stronger effect = lower value 0.989 | locus YGL086W, strain mad1, stronger effect = lower value 0.953 | locus YGL167C, strain pmr1, stronger effect = lower value 0.996 | locus YGL173C, strain kem1, stronger effect = lower value 0.998 | locus YGL227W, strain vid30, stronger effect = lower value 1 | locus YGL240W, strain doc1, stronger effect = lower value 0.988 | locus YGL248W, strain PDE1, stronger effect = lower value 0.928 | locus YGL253W, strain hxk2, stronger effect = lower value 1 | locus YGR135W, strain pre9, stronger effect = lower value 0.928 | locus YGR252W, strain gcn5, stronger effect = lower value 0.789 | locus YHR013C, strain ard1, stronger effect = lower value 0.995 | locus YHR027C, strain rpn1, stronger effect = lower value 1 | locus YHR030C, strain SLT2, stronger effect = lower value 0.982 | locus YHR079C, strain IRE1 (second series), stronger effect = lower value 0.972 | locus YHR094C, strain hxt1, stronger effect = lower value 0.971 | locus YHR129C, strain ARP1, stronger effect = lower value 0.955 | locus YHR142W, strain chs7, stronger effect = lower value 0.974 | locus YHR200W, strain rpn10, stronger effect = lower value 0.973 | locus YIL066C, strain RNR3, stronger effect = lower value 0.885 | locus YIL073C, strain SPO22, stronger effect = lower value 0.924 | locus YIL125W, strain kgd1, stronger effect = lower value 0.976 | locus YIR030C, strain dcg1, stronger effect = lower value 0.978 | locus YJL092W, strain hpr5, stronger effect = lower value 1 | locus YJL095W, strain BCK1 (second series), stronger effect = lower value 1 | locus YJL095W, strain BCK1, stronger effect = lower value 0.891 | locus YJL115W, strain asf1, stronger effect = lower value 0.985 | locus YJL129C, strain trk1, stronger effect = lower value 1 | locus YJL134W, strain LCB3, stronger effect = lower value 0.983 | locus YJL154C, strain vps35, stronger effect = lower value 0.989 | locus YJL164C, strain tpk1, stronger effect = lower value 0.996 | locus YJL166W, strain qcr8, stronger effect = lower value 0.994 | locus YJL168C, strain set2, stronger effect = lower value 0.976 | locus YJL187C, strain SWE1 (second series), stronger effect = lower value 0.943 | locus YKL009W, strain mrt4, stronger effect = lower value 0.987 | locus YKL068W, stronger effect = lower value 0.961 | locus YKL085W, strain MDH1 (second series), stronger effect = lower value 0.948 | locus YKL085W, strain MDH1, stronger effect = lower value 0.948 | locus YKL160W, strain elf1, stronger effect = lower value 1.02 | locus YKL190W, strain CNB1, stronger effect = lower value 0.979 | locus YKR026C, strain gcn3, stronger effect = lower value 0.988 | locus YKR091W, strain srl3, stronger effect = lower value 1.01 | locus YLL001W, strain dnm1, stronger effect = lower value 0.985 | locus YLL026W, stronger effect = lower value 1 | locus YLL041C, strain sdh2, stronger effect = lower value 0.991 | locus YLR027C, strain aat2, stronger effect = lower value 1 | locus YLR039C, strain RIC1, stronger effect = lower value 0.889 | locus YLR058C, strain SHM2, stronger effect = lower value 0.949 | locus YLR102C, strain apc9, stronger effect = lower value 0.972 | locus YLR221C, strain rsa3, stronger effect = lower value 0.968 | locus YLR258W, strain gsy2, stronger effect = lower value 0.998 | locus YLR262C, strain YPT6, stronger effect = lower value 1 | locus YLR268W, strain sec22, stronger effect = lower value 0.938 | locus YLR320W, strain mms22, stronger effect = lower value 0.959 | locus YLR342W, strain FKS1, stronger effect = lower value 1 | locus YLR357W, strain rsc2, stronger effect = lower value 1.02 | locus YLR370C, strain arc18, stronger effect = lower value 0.994 | locus YLR371W, strain rom2, stronger effect = lower value 0.985 | locus YLR384C, strain iki3, stronger effect = lower value 0.991 | locus YML016C, strain PPZ1, stronger effect = lower value 0.969 | locus YML032C, strain rad52, stronger effect = lower value 0.935 | locus YML120C, strain ndi1, stronger effect = lower value 0.997 | locus YML124C, strain tub3, stronger effect = lower value 0.97 | locus YMR058W, strain fet3, stronger effect = lower value 0.993 | locus YMR078C, strain ctf18, stronger effect = lower value 0.968 | locus YMR125W, strain sto1, stronger effect = lower value 0.991 | locus YMR129W, stronger effect = lower value 1 | locus YMR205C, strain PFK2, stronger effect = lower value 0.986 | locus YMR223W, strain ubp8, stronger effect = lower value 0.957 | locus YMR231W, strain pep5, stronger effect = lower value 1 | locus YMR263W, strain SAP30, stronger effect = lower value 0.943 | locus YMR307W, strain GAS1, stronger effect = lower value 0.626 | locus YNL067W, strain RPL9B, stronger effect = lower value 0.962 | locus YNL071W, strain lat1, stronger effect = lower value 0.98 | locus YNL209W, strain ssb2, stronger effect = lower value 0.997 | locus YNL233W, strain BNI4, stronger effect = lower value 0.908 | locus YNL248C, strain rpa49, stronger effect = lower value 0.973 | locus YNL250W, strain rad50, stronger effect = lower value 0.992 | locus YNL271C, strain bni1, stronger effect = lower value 0.996 | locus YNL298W, strain CLA4, stronger effect = lower value 0.967 | locus YNL322C, strain KRE1 (second series), stronger effect = lower value 1.03 | locus YNL322C, strain KRE1, stronger effect = lower value 0.947 | locus YNR049C, strain mso1, stronger effect = lower value 1.02 | locus YNR052C, strain pop2, stronger effect = lower value 1.02 | locus YOL006C, strain TOP1, stronger effect = lower value 0.627 | locus YOL012C, strain htz1 0.727 | locus YOL147C, strain pex11, stronger effect = lower value 0.96 | locus YOR001W, strain rrp6, stronger effect = lower value 0.937 | locus YOR061W, strain CKA2, stronger effect = lower value 0.975 | locus YOR069W, strain VPS5, stronger effect = lower value 0.981 | locus YOR070C, strain gyp1, stronger effect = lower value 0.987 | locus YOR080W, strain dia2, stronger effect = lower value 1 | locus YOR083W, strain WHI5, stronger effect = lower value 1.03 | locus YOR106W, strain vam3, stronger effect = lower value 1.02 | locus YOR136W, strain idh2, stronger effect = lower value 0.979 | locus YOR144C, strain elg1, stronger effect = lower value 0.963 | locus YOR265W, strain rbl2, stronger effect = lower value 0.984 | locus YOR270C, strain vph1, stronger effect = lower value 0.94 | locus YOR290C, strain snf2, stronger effect = lower value 1.03 | locus YOR316C, strain cot1, stronger effect = lower value 0.969 | locus YPL051W, strain arl3, stronger effect = lower value 1.02 | locus YPL055C, strain LGE1, stronger effect = lower value 0.877 | locus YPL078C, strain atp4, stronger effect = lower value 1.01 | locus YPL106C, strain sse1, stronger effect = lower value 1.01 | locus YPL240C, strain hsp82, stronger effect = lower value 0.988 | locus YPR119W, strain clb2, stronger effect = lower value 0.969 | locus YPR141C, strain kar3, stronger effect = lower value 0.978 | locus YPR163C, strain tif3, stronger effect = lower value 0.964 | locus YPR167C, strain met16, stronger effect = lower value 0.967 | strain wtn01, stronger effect = lower value 0.949
